TDP1 cell CPT: DT40-hTDP1 cell growth loss with CPT; chicken DT40 Tdp1-/-;hTDP1 cells + 20 nM CPT, ATP luminescence, 48 h; Potency, µM (top dose mostly 46.2 µM), for inactives: at the highest dose activity change, negative = growth inhibition, hits mostly inhibitors; AID 686979; 420,000 compounds, 12% hits; further: potency means the concentration at half of the fitted maximal effect; nearly all actives have a fitted effect of over 55% in size
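Cell growth measured by CellTiter-Glo luminescence after a minimum 48 h, 37 C compound exposure with 20 nM CPT in Tdp1-knockout DT40 cells stably expressing hTDP1, seeded 400/well; qHTS titration format.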
TDP1 cell noCPT: qHTS for Inhibitors of human tyrosyl-DNA phosphodiesterase 1 (TDP1): qHTS in cells in absence of CPT; DT40 Tdp1-/- hTDP1 cells, no CPT, ATP luminescence, 48 h; AID 686978, 2013; Potency, µM (top dose mostly 46.2 µM), inactives show at the top dose activity change, negative = growth inhibition, usual class: inhibitors; 420,000 compounds, 15% hits; further: potency means the concentration at half of the fitted maximal effect; nearly all actives have a fitted effect of over 55% in size
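DT40 Tdp1-/-;hTDP1 cells, no CPT (DMSO vehicle only), 400 cells/well; compounds pin-transferred; ≥48 hr, 37 °C; CellTiter-Glo 30 min RT dark, luminescence read.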
ELG1 DNA repair: ELG1-dependent DNA repair inhibition | HEK293T ELG1-luciferase reporter, luminescence, 16 h; DNA damage induced by 5-fluorouridine | Potency, µM (titrated, usually from 46.1 µM), without a hit: at the top dose activity change, negative = inhibition, usual class: inhibitors | 330,000 compounds, 2.3% hits | AID 504467; further: potency means the concentration at half of the fitted maximal effect; nearly all actives have a fitted effect of over 55% in size
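Reporter activity after DNA damage by 5-fluorouridine is monitored. Compound-treated cells incubate 16 hr at 37 °C, then ONE-Glo is added for 30 min before luminescence reading.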
IL1B secr inh: inhibitors of inflammasome signaling (IL-1 beta secretion); 360,000 compounds, 4.7% hits; activity change, % at 57.5 µM; THP-1 LPS/ATP IL-1B secretion, AlphaLISA, 16 h; active compounds read low; in the data active means activity change below about -50%; inconclusive means mostly about -30% to -49%
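Secreted IL-1B measured by AlphaLISA bead assay after 16 h compound exposure of THP-1 cells; compounds (final up to 57.5 uM) added 1 h before LPS (250 ng/mL) and ATP (1.25 mM) stimulation; lower signal means less secretion.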
RORg inh: inhibitors of mouse ROR gamma transcriptional activity. 310,000 compounds, 5.4% hits. P51450. AID 2551. Potency, µM (series often up to 53.6 µM), for the others: top-dose activity change, negative = inhibition, hits mostly inhibitors. Drosophila S2 Gal4-RORgamma UAS-luciferase reporter, 20 h; further: potency means the concentration at half of the fitted maximal effect; nearly all actives have a fitted effect of over 60% in size
Target sequence (P51450 whole entry, looked up, the tested form may be a part): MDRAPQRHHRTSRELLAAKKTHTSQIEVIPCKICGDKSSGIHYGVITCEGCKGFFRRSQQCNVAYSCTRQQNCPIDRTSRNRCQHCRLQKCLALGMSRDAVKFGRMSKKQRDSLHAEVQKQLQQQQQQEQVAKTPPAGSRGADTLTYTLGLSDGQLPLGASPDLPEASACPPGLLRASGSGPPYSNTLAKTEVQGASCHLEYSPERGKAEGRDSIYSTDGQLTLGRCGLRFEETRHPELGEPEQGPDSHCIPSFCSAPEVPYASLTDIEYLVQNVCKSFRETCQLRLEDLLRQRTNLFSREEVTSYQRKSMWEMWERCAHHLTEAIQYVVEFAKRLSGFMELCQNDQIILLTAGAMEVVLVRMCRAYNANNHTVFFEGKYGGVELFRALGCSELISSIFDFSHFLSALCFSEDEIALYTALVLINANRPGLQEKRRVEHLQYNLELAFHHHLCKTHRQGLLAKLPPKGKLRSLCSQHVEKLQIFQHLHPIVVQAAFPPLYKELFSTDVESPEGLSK
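Luciferase reporter read in Schneider cells carrying Gal4-RORγ (mouse) and UAS-Photinus luciferase; cells given compound 1 h before 700 uM copper sulfate induction, then incubated 20 h at ambient temperature.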
Gal4-VP16 FLuc: Gal4-VP16 reporter inhibition counter-screen; Drosophila S2 Gal4-VP16 UAS-luciferase, luminescence, 20 h; Potency, µM (doses to about 53.6 µM), without a hit: at the top dose activity, negative = inhibition, actives largely listed as inhibitors; 310,000 compounds, 3.5% hits;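 further: Gal4-VP16 expression switched on by copper sulfate through the metallothionein promoter; potency means the concentration at half of the fitted maximal effect; nearly all actives have a fitted effect of over 50% in size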
Active calls of the source: *; i = inactive; u = inconclusive; x = no result given; [ ] = remark or other dose. An excerpt weighted towards active compounds, which were near 21% of everything screened. Unless noted, the call rests on the fitted dose curve; in most records, active means well fitted curve in the direction sought with a large enough effect; inconclusive means small, poorly fitted or top-dose-only effect, or another doubt; inactive means no such curve, though single readings can be large; an effect the other way counts as inactive or inconclusive. On the % scale 0 is the no-effect control and ±100 the full control effect.

SMILES	TDP1 cell CPT	TDP1 cell noCPT	ELG1 DNA repair	IL1B secr inh	RORg inh	Gal4-VP16 FLuc
Cc1cc(C)c2c(c1)c1nnc(SCCN3CCCCC3)nc1n2C	u	20.6µM*	u	-72.4*	-9.5%	-2.1%
CN(C)c1nc2cc3c(cc2cc1CN(CC1CCCO1)C(=O)c1cccc(F)c1)OCO3 (stereo unspecified)	17.6%[9.04 µM]	-2.9%	x	x	x	x
S=c1[nH]nc(COc2ccccc2)n1/N=C/c1ccc(Cl)cc1Cl	-7.4%	-14.8%	-8.2%	5.0	7.08µM*	-20.7%
CCc1cc2c(cc3c(=O)n(CC(=O)NCCCN(CC)CC)nc(CC)n32)s1	2.7%	-25.7%	0.8%	0.3	14.9%	-4.9%
Cc1cc(=O)[nH]c(SCC(=O)/C=C2\N(C)c3ccccc3C2(C)C)n1	u	9.2µM*	-8.4%	-14.6	u	u
COc1ccc(-c2nc3ccccc3c(C(=O)Nc3ccc(S(=O)(=O)Nc4cc(C)on4)cc3)c2C)cc1	u	u	13µM*	18.6	u	-11.1%
O=C(CN1CCOCC1)Nc1nc(-c2ccc(Cl)cc2)cs1	16.4µM*	20.6µM*	-22.3%	u	21.3%	16.5%
CCC(C)NCCOCCOc1cc(C)c(Cl)c(C)c1 (stereo unspecified)	25.9µM*	14.6µM*	-0.1%	u	0.6%	-5.1%[10 µM]
Cc1cc(C)cc(N2CC(c3nc(-c4cccc(Cl)c4)no3)CC2=O)c1 (stereo unspecified)	u	-27.2%	x	x	x	x
COc1ccc(/C=C/C(=O)NC(C)C)cc1Br	16.6%	-4.7%	2.9%	-9.8	u	7.6%[0.365 µM]
CCc1ccc2oc(C(=O)Nc3cc(C)ccc3C)cc(=O)c2c1	-7.2%	-21.5%	x	x	x	x
Cc1ccc2nc(=O)c(NNc3ccccc3)cnc2c1	u	10.3µM*	u	-27.5	-1.5%	-9.2%
COC(=O)c1sc2nc(C)nc(SCC(=O)Nc3sccc3C(N)=O)c2c1C	18.4µM*	16.4µM*	u	5.5	x	x
CC(Oc1ccc(Cl)cc1Cl)c1nc(-c2ccccn2)no1 (stereo unspecified)	u	u	u	-17.0	8.4%	23.7%
CC(=O)c1ccc(NC(=O)CCn2cccn2)cc1	26.6%	-0.2%	x	x	x	x
CCOC(=O)c1sc(-c2ccc(F)cc2)cc1NC(=O)Nc1ccccc1OC	16.4µM*	u	-7.7%	i	-2.7%	-0.1%
Cc1ccc(Cl)cc1N1CCN(C(=O)c2nn(C)c3c2CS(=O)(=O)c2ccccc2-3)CC1	20.6µM*	11.6µM*	x	x	x	x
CC1(C)SC2C(N3C(=O)C(c4ccccc4)NC3(C)C)C(=O)N2C1C(=O)O (stereo unspecified)	x	x	x	x	6.5%	-8.3%
CCC/C=N/NC(=O)c1cccc(Br)c1	0.0%	-0.1%	u	-14.8	u	29.1%
CC(=O)N1CCc2c(sc(NC(=O)c3ccc(S(=O)(=O)N(C)CC4CCCO4)cc3)c2C(N)=O)C1 (stereo unspecified)	u	u	x	11.6	x	x
C[C@@H]1CN([C@@H](C)CO)C(=O)CCCn2nncc2CO[C@H]1CN(C)S(=O)(=O)c1cccc(C#N)c1	9.9%	-5.0%	x	2.5	x	x
COc1ccc(/C(C)=N/NC(=O)c2ccccc2OCc2ccccc2)c(OC)c1	u	u	u	10.6	-13.5%	-8.7%
C=C(C)c1ccc(C(C)(C)NC(=O)N2CCN(C)CC2)cc1	16.4µM*	20.6µM*	u	29.3	-11.9%	5.7%
COc1cccc(C(=O)NCCc2csc(-c3ccc(Cl)cc3)n2)c1	16.4µM*	u	x	x	x	x
CCOC(=O)c1cc2c(=O)n3ccccc3nc2n(CC2CCCO2)c1=NC(=O)c1cc(C)cc(C)c1 (stereo unspecified)	0.164µM*	0.0366µM*	x	x	x	x
COc1cc(Cl)ccc1OCc1cc(C(=O)NC(C)Cc2cccnc2)no1 (stereo unspecified)	u	u	u	-7.2	22.7%	-7.7%
CC(=O)N1CCN(C(=O)/C(C#N)=C/c2ccc3c(c2)OCO3)CC1	3.7%	4.6%	8.8%	1.8	-41.6%	-8.5%
